Test results published in the supplement of paper PMC10849652.
The full data set covers some 8,800 targets. This sample favours those with a hit. About 0.5% of all pairs of compound and target were hits. Values without a mark were called inactive.

Legend:
Assay in all cases: log2 fold change, soluble protein after heating vs DMSO (PISA); higher = thermal stabilisation; K562 lysate, 10 uM; active = over 0.2 and 3.5 SD of the protein, either way, in both replicates (recomputed)
vemurafenib = compound: CCCS(=O)(=O)Nc1ccc(F)c(C(=O)c2c[nH]c3ncc(-c4ccc(Cl)cc4)cc23)c1F [vemurafenib]
In short: (§1)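 Pellets of K562 cells were dounce-homogenised in PBS pH 7.4 with 1 mM MgCl2, and the crude extract was held at 1 mg/mL protein for a 30 min treatment with 10 μM compound. Aliquots were heated for 3 min over 48°C-58°C and pooled before NP-40 was added to 0.5% at 4°C. The supernatant from 21,000xg for 90 min was quantified by TMTpro 16plex LC-MS/MS with channel sums equalised. Values are reported from duplicates as log-two fold change in thermal stability relative to solvent controls.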

[1] = compound: CCCS(=O)(=O)Nc1ccc(F)c(C(=O)c2c[nH]c3ncc(Cl)cc23)c1F
In short: as §1

barasertib = compound: CCN(CCCOc1ccc2c(Nc3cc(CC(=O)Nc4cccc(F)c4)[nH]n3)ncnc2c1)CCOP(=O)(O)O [barasertib]
In short: as §1

[2] = compound: CC[C@@H]1C(=O)N(C)c2cnc(Nc3ccc(C(=O)NC4CCN(C)CC4)cc3OC)nc2N1C1CCCC1
In short: as §1

volasertib = compound: CC[C@@H]1C(=O)N(C)c2cnc(Nc3ccc(C(=O)N[C@H]4CC[C@H](N5CCN(CC6CC6)CC5)CC4)cc3OC)nc2N1C(C)C [volasertib]
In short: as §1

[3] = compound: CCn1c(C(=O)N(C2CC2)C2CC2)cc2c3c(ncn3C)c(Nc3cc(C)n(C)n3)nc21
In short: as §1

[4] = compound: CCn1cc(-c2ccnc3[nH]c(-c4cccc(CN(C)C)c4)cc23)c(-c2ccc(NC(=O)N(C)C)cc2)n1
In short: as §1

[5] = compound: CN1CCC(CNc2ccc3ncc(-c4cccc(OC(F)(F)F)c4)n3n2)CC1
In short: as §1

saracatinib = compound: CN1CCN(CCOc2cc(OC3CCOCC3)c3c(Nc4c(Cl)ccc5c4OCO5)ncnc3c2)CC1 [saracatinib]
In short: as §1

sotrastaurin = compound: CN1CCN(c2nc(C3=C(c4c[nH]c5ccccc45)C(=O)NC3=O)c3ccccc3n2)CC1 [sotrastaurin]
In short: as §1

UniProt Q9H9A6, sequence (Q9H9A6 whole entry, looked up): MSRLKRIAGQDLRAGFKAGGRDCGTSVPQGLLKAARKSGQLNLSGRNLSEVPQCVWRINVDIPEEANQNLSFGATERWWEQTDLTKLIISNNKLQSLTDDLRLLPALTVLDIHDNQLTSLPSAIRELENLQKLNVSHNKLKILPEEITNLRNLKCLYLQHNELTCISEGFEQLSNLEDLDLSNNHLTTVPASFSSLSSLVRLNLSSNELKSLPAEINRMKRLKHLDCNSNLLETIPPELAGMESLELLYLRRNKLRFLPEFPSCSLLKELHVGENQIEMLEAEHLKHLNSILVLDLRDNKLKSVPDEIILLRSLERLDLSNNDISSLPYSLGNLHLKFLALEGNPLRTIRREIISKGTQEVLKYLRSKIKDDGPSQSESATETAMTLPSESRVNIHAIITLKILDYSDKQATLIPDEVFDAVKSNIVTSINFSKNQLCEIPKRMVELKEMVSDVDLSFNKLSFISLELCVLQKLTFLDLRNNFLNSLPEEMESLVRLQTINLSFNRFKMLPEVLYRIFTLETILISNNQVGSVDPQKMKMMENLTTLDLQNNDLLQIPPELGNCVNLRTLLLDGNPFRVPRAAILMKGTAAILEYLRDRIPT
UniProt P46734, sequence (P46734 whole entry, looked up): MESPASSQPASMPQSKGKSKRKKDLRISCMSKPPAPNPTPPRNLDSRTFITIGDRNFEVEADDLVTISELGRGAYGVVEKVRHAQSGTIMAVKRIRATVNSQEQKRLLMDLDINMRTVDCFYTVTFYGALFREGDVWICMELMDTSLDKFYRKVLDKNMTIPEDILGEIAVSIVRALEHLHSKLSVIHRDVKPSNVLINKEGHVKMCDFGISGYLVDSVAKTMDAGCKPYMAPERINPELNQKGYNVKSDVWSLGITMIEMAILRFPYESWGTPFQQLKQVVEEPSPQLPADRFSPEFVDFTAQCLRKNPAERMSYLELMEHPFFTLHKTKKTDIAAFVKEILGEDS
UniProt Q9BQ69, sequence (Q9BQ69 whole entry, looked up): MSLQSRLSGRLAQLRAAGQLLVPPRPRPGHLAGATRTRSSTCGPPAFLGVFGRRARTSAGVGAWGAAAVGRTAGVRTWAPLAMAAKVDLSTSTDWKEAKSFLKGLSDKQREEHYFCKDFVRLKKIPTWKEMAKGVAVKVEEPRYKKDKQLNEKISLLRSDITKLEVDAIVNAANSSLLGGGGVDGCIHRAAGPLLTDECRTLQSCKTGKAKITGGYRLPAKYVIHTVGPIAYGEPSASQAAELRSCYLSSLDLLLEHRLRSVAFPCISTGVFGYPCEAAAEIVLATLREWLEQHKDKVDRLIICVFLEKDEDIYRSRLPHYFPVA
UniProt Q8IYU8, sequence (Q8IYU8 whole entry, looked up): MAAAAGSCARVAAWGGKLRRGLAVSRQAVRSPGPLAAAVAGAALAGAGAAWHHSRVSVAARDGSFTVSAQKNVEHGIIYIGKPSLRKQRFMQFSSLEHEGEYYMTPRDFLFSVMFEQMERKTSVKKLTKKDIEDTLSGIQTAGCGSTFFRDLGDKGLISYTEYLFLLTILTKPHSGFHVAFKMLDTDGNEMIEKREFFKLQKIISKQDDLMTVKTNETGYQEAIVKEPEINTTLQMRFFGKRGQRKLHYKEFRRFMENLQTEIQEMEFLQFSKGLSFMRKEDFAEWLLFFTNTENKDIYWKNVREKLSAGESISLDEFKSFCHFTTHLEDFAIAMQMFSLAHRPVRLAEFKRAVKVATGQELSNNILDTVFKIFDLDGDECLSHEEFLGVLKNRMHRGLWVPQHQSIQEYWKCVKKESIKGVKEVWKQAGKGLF
UniProt P27816, sequence (P27816 whole entry, looked up): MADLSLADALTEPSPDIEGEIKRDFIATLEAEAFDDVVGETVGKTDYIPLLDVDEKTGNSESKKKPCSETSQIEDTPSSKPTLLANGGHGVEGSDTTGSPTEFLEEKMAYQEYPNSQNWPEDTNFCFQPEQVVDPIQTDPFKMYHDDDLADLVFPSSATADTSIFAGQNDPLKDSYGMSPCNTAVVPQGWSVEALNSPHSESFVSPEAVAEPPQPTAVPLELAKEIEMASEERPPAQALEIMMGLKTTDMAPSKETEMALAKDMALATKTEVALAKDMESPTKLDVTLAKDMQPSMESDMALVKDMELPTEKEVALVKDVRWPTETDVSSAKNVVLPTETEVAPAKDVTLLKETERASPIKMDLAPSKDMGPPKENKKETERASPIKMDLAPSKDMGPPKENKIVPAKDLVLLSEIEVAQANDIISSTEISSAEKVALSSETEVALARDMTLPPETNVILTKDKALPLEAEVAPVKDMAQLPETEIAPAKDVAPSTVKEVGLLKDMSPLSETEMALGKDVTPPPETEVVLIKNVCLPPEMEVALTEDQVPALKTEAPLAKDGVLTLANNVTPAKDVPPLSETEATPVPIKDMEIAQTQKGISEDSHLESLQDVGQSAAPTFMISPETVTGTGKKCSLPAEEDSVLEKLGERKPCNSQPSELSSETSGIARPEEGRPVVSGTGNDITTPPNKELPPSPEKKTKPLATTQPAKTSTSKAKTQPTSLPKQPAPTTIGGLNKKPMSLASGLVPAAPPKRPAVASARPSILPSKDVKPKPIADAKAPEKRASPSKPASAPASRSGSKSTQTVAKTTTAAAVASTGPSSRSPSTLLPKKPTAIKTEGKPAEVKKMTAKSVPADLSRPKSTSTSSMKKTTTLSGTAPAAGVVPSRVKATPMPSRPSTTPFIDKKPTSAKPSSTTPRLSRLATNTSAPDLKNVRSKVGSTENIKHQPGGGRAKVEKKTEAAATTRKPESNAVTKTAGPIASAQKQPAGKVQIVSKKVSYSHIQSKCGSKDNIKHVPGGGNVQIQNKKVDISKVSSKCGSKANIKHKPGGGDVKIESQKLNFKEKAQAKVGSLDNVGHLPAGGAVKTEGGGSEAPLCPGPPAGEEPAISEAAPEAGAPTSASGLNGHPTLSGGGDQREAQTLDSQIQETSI
UniProt Q96EM0, sequence (Q96EM0 whole entry, looked up): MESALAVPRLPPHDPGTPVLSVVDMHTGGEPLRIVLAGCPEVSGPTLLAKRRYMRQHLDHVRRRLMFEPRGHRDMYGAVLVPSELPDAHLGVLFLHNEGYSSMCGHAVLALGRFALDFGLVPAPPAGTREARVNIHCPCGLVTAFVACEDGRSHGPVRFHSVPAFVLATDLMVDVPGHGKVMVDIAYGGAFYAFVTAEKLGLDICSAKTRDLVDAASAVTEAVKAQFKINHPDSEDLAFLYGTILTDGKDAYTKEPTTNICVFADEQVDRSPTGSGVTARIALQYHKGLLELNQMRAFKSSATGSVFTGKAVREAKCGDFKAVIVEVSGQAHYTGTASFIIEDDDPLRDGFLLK
UniProt Q9UI95, sequence (Q9UI95 whole entry, looked up): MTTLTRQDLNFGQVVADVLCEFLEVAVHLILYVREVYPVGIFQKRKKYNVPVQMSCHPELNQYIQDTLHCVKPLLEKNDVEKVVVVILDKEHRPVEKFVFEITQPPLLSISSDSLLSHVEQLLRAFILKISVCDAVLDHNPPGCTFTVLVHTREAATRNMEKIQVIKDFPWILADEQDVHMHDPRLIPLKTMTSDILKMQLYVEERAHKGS
UniProt Q8NHP6, sequence (Q8NHP6 whole entry, looked up): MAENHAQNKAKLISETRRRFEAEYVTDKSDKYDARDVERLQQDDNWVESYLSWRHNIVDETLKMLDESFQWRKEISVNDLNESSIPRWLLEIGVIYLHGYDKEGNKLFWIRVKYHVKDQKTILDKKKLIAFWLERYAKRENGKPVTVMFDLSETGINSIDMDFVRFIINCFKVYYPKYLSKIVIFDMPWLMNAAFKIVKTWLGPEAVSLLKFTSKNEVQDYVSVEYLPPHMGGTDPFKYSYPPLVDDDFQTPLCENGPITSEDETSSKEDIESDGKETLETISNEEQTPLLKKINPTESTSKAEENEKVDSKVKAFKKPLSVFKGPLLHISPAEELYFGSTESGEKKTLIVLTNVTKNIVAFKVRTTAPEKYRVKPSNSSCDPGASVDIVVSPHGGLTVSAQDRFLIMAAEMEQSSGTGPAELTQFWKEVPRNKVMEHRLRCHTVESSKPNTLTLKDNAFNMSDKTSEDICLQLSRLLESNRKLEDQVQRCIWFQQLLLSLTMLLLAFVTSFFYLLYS
UniProt Q8WVR3, sequence (Q8WVR3 whole entry, looked up): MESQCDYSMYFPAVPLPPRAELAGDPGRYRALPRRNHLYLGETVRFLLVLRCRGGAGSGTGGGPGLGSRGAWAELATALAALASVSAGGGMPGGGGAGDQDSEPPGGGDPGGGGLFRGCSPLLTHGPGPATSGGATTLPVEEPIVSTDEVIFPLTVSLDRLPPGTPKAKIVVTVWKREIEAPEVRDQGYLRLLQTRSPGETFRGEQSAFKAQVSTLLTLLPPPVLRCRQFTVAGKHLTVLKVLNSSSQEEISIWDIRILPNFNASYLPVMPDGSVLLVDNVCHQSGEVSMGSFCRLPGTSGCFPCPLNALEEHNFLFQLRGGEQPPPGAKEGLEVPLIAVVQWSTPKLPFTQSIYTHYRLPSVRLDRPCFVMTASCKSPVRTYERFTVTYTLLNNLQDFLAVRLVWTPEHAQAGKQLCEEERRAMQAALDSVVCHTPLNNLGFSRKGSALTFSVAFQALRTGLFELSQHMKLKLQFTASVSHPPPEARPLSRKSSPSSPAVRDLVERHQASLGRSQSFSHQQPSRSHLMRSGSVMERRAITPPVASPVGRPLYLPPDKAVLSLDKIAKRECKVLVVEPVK
UniProt P28482, sequence (P28482 whole entry, looked up): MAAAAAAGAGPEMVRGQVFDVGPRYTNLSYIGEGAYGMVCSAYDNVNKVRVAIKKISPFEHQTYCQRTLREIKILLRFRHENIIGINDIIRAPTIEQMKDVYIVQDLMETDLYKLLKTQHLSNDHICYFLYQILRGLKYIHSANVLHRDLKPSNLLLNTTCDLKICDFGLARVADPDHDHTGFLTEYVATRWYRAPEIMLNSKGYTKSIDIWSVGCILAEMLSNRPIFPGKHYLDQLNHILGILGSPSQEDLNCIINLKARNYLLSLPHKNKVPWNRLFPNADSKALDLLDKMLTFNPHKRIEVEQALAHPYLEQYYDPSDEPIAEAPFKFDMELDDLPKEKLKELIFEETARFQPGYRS

| Target | log2 fold change (vemurafenib) | log2 fold change [1] | log2 fold change (barasertib) | log2 fold change [2] | log2 fold change (volasertib) | log2 fold change [3] | log2 fold change [4] | log2 fold change [5] | log2 fold change (saracatinib) | log2 fold change (sotrastaurin) |
| --- | --- | --- | --- | --- | --- | --- | --- | --- | --- | --- |
| MAP11 (UniProt Q8WVR3) | -0.032 | 0.044 | 0.07 | 0.129 | -0.079 | 0.086 | 0.049 | 0.06 | 0.033 | -0.039 |
| MAP3K4 (UniProt Q9Y6R4) | 0.006 | 0.007 | 0.107 | 0.145 | 0.167 | 0.012 | 0.047 | 0.015 | 0.005 | -0.014 |
| MORC3 (UniProt Q14149) | 0.025 | 0.01 | 0.019 | -0.03 | -0.077 | 0.007 | -0.007 | -0.055 | 0.004 | 0.006 |
| MAPK1 (UniProt P28482) | -0.022 | -0.072 | -0.015 | -0.013 | -0.009 | 0.004 | 0.004 | -0.023 | 0.002 | -0.007 |
| MICU2 (UniProt Q8IYU8) | -0.061 | 0.043 | 0.109 | -0.023 | 0 | -0.036 | 0.013 | -0.101 | 0.021 | 0.126 |
| KNOP1 (UniProt Q1ED39) | -0.285 | 0.026 | -0.014 | 0.315 | 0.056 | -0.161 | 0.016 | 0.012 | -0.029 | -0.063 |
| MCMBP (UniProt Q9BTE3) | -0.029 | 0.019 | -0.007 | 0.006 | -0.026 | 0.043 | 0.035 | -0.032 | 0.02 | 0.015 |
| KIF2C (UniProt Q99661) | 0.01 | 0.004 | 0.008 | -0.058 | -0.023 | 0.016 | 0.006 | -0.015 | -0.015 | 0.02 |
| MLST8 (UniProt Q9BVC4) | 0.025 | 0.029 | 0.074 | 0.026 | -0.009 | 0.023 | -0.03 | 0.012 | 0.075 | -0.045 |
| MAP2K3 isoform 3 (UniProt P46734) | 0.065 | -0.042 | 0.032 | -0.125 | 0.07 | -0.063 | 0.191 | 0.04 | 0.113 | -0.008 |
| MAPKAPK3 (UniProt Q16644) | -0.02 | -0.018 | 0.015 | -0.145 | 0.002 | 0.028 | -0.001 | -0.067 | 0.003 | -0.014 |
| L3HYPDH (UniProt Q96EM0) | 0.04 | 0.033 | 0.015 | 0.002 | -0.017 | 0.011 | 0.01 | 0.012 | -0.027 | -0.008 |
| MACO1 (UniProt Q8N5G2) | -0.114 | -0.003 | -0.063 | 0.296 (active) | -0.009 | 0.025 | 0.113 | -0.037 | 0.064 | -0.01 |
| LRRC40 (UniProt Q9H9A6) | 0.004 | 0.015 | 0.034 | -0.024 | -0.011 | 0.018 | 0.052 | -0.052 | 0 | 0.021 |
| MAD2L2 (UniProt Q9UI95) | -0.028 | 0.246 | 0.013 | -0.065 | 0.044 | 0.089 | -0.036 | -0.051 | 0.079 | -0.006 |
| MIPEP (UniProt Q99797) | -0.026 | 0.004 | 0.006 | -0.053 | -0.029 | 0.029 | -0.05 | -0.015 | 0.001 | -0.042 |
| KPNA4 (UniProt O00629) | -0.003 | 0.017 | -0.089 | 0.048 | 0.026 | -0.022 | -0.318 (active) | 0.103 | -0.032 | 0.03 |
| LZTR1 (UniProt Q8N653) | 0.026 | -0.118 | 0.081 | 0.002 | -0.125 | -0.012 | 0 | -0.047 | -0.031 | 0.065 |
| MAP4K2 (UniProt Q12851) | 0.198 | -0.038 | 0.009 | -0.009 | -0.035 | -0.023 | -0.317 | 0.105 | 0.005 | 0.053 |
| MAP2K5 (UniProt Q13163) | 0.207 | 0.302 | 0.019 | -0.148 | -0.311 | -0.144 | 0.15 | -0.029 | -0.079 | 0.014 |
| LIMK1 (UniProt P53667) | 0.234 | 0.179 | 0.007 | -0.195 | -0.215 | 0.108 | -0.104 | -0.028 | -0.022 | -0.15 |
| MOSPD2 (UniProt Q8NHP6) | 0.003 | 0.008 | -0.007 | 0.158 | -0.014 | 0.039 | -0.054 | 0.004 | 0.043 | 0.076 |
| MOCS1 isoform 8 (UniProt Q9NZB8) | 0.063 | 0.022 | 0.166 | -0.043 | -0.004 | -0.015 | -0.063 | -0.013 | 0.006 | -0.018 |
| MRPL19 (UniProt P49406) | 0.026 | 0.029 | 0.001 | -0.139 | -0.056 | 0 | 0.026 | -0.053 | 0.016 | -0.016 |
| MICB, A0A140T979 | -0.054 | 0.098 | 0.039 | 0.223 | -0.072 | -0.084 | -0.05 | 0.066 | 0.019 | 0.096 |
| MED17 (UniProt Q9NVC6) | 0.028 | 0.007 | 0.004 | -0.023 | -0.02 | 0.002 | -0.037 | 0.013 | 0.01 | 0.031 |
| MAP2K4 isoform 2 (UniProt P45985) | 0.601 (active) | 0.243 | 0.09 | -0.127 | -0.01 | 0.04 | 0.936 (active) | -0.063 | -0.063 | 0.002 |
| MINK1 (UniProt Q8N4C8) | -0.096 | -0.107 | -0.017 | -0.012 | 0.022 | 0.076 | -0.033 | -0.09 | 0.007 | 0.079 |
| MACROD1 (UniProt Q9BQ69) | 0.016 | 0.043 | -0.002 | 0.033 | -0.015 | -0.012 | -0.043 | -0.014 | 0.008 | 0.002 |
| MAP4 (UniProt P27816) | 0.01 | -0.017 | -0.016 | 0.064 | 0.033 | -0.022 | -0.042 | 0.036 | -0.009 | -0.027 |
